Here are results for 89 compounds from PubChem BioAssay AID1851 (National Center for Advancing Translational Sciences (NCATS), 2009).

Molecules are shown by their SMILES. Out of some 16,000 compounds screened, about 4,000 (25%) were called active. About 26% were inconclusive and are not listed. Not all results are given here. Values without a mark were called inactive. Calls follow the shape of the dose curve; as a rule, active = well fitted curve in the direction sought with a large enough effect; inconclusive = small, poorly fitted or top-dose-only effect, or effect the other way; inactive = no such curve, though single readings can be large or run the other way. Peptide text beside a SMILES is read from it. * marks the point of attachment. Cbz = O=C(OCc1ccccc1)*
% is scaled to controls: 0 for no effect and ±100 for the full control effect.

Chain of Cytochrome P450 2C9 (Homo sapiens) (P11712 whole entry, looked up): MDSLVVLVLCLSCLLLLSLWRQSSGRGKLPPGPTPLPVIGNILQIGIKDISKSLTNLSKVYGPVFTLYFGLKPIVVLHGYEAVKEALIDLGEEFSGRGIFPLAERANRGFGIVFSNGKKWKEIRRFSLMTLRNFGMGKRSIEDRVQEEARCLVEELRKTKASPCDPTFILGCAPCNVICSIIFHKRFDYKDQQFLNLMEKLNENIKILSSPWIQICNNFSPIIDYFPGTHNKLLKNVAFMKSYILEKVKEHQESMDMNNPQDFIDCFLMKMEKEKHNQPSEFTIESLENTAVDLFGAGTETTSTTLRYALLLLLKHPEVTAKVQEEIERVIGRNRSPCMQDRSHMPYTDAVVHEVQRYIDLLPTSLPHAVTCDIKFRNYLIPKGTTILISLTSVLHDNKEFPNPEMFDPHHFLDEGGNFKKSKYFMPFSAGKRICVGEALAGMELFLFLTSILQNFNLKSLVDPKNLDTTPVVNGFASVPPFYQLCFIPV

The assay addresses Cytochrome P450 2C9 (Homo sapiens) (UniProt P11712). The assay is described as follows: Cytochrome panel assay with activity outcomes. The note with it: recombinant CYP, pro-luciferin dealkylation, luminescence, p450-cyp2c9; series mostly up to 57.1 µM; activity, negative = inhibition: at the top concentration.
As to `Cc1ccc(CS(=O)(=O)CCC(=O)NCCCOC(C)C)cc1`, the “activity, negative = inhibition” value was -10.3%. Still for that read-out and setting: with `COc1cccc(C(=O)NCCN2CCN(c3ccc(Cl)cc3)CC2)c1` the figure was 14.4%; with `C[C@@H]1/C=C\CC(=O)OC[C@H](C)C(=O)N2CCC[C@@H]2C(=O)OC1`, -11.7% [at 11.4 µM]. `O=C(c1ccco1)N1CCC2(CC1)CCN(c1ccc(-c3ccccc3)cc1)CC2`: the “activity, negative = inhibition” value is -3.43%. The same measure, in the same setting: with `CCCCCCCCCn1cc(C(C)=O)c(=O)[nH]c1=O` the figure was 3.97%.

Turning to `CN(C)CCCc1cc(C(=O)Nc2ccc(-c3ccncc3)cc2)ccc1O`, the “activity, negative = inhibition” value was -28.2%. Take `CCOC(=O)c1cc2c(C)n(-c3ccc(C)cc3)c(C)c2ccc1=O`: the AC50 was 14.1 µM (active). For the compound `COC(=O)C(CC(C)C)NC(=O)C(N)Cc1ccccc1` (stereo not drawn) (H-Phe-Leu-OMe; configuration not given here), the “activity, negative = inhibition” value is 12.9%. Still for that read-out and setting: as for `FC(F)(F)c1ccccc1-n1ccnc1`, the figure is -3.84%; as for `COc1ccc(OC)c(CNC(=O)CCNC(=O)Cn2ccc3ccccc3c2=O)c1`, -1.88%; as for `COc1ccc(C(N)=O)cc1NC(=O)c1cccc(F)c1`, -18.9%.

`COc1ccc(-n2cccc2C=O)cc1OC`: the “activity, negative = inhibition” value was -8.44%. On the same count and under the same terms, with `Cn1c(=O)c2c(ncn2CN2CCN(Cn3cnc4c3c(=O)n(C)c(=O)n4C)CC2)n(C)c1=O` the figure was 5.13% [at 11.4 µM]; with `COCCNc1ncnc2ccc(-c3ccccc3C(F)(F)F)cc12`, 11% [at 2.29 µM]; with `COc1cccc(-c2nccc(NCc3ccccc3)n2)c1`, -19.2% [at 2.29 µM]. With `CCNC(=S)N1CC(C)OC(C)C1` (centres undefined), the “activity, negative = inhibition” value is -4.79%. Same read-out and setting: as for `COc1cc2nc(N(C)CCCNC(=O)[C@@H]3CCCO3)nc(N)c2cc1OC`, the figure is -16.9% [at 25.6 µM].

As for `C=CC1=C(C)C2=Cc3c(C=C)c(C)c4[n]3[Sn+2][n]3c(c(C)c(CCC(=O)O)c3=CC3=NC(=C4)C(C)=C3CCC(=O)O)=CC1=N2`, the “activity, negative = inhibition” value was -7.28%. On to `O=C(O)CCCc1ccc2ccc3ccccc3c2c1`, for which the activity, negative = inhibition was 17.3% [at 11.4 µM]. Same read-out and setting: as for `CS(=O)(=O)Nc1cccc(-c2ccc3ncnc(NCc4cccnc4)c3c2)c1`, the figure is -11.8% [at 2.29 µM].

In the case of `O=C(N/N=C/c1cccc(OCc2ccccc2)c1)c1cccs1`, the AC50 was 2.51 µM (active).

Regarding `CC(C)CN(CC#N)CC(C)C`, the activity, negative = inhibition was 4.39% [at 11.4 µM]. As for `Cc1cc(O)c(C(C)C)cc1C1(c2cc(C(C)C)c(O)cc2C)OC(=O)c2ccccc21`, the AC50 is 0.316 µM (active). On to `Cc1cccc(CN2CCN(CC(=O)O)C2=O)c1`, for which the “activity, negative = inhibition” value was -24.3%.

For the compound `C[C@@H]1C[C@H]2[C@H]3C[C@@H](F)C4=CC(=O)C=C[C@]4(C)[C@@]3(Cl)[C@@H](O)C[C@@]2(C)[C@@H]1C(=O)COC(=O)C(C)(C)C`, the activity, negative = inhibition was 6.05% [at 25.6 µM]. `N#[N+]c1ccc(Nc2ccccc2)cc1`: the activity, negative = inhibition is 5.95% [at 11.4 µM]. Turning to `CCOC(=O)c1sc(NC(=O)CSc2nc(C)cc(C)n2)c(C#N)c1C`, the AC50 is 3.55 µM (active). Consider `CCC(CC)C(=O)Nc1c2c(nn1-c1ccc(OC)cc1)CS(=O)(=O)C2`, for which the AC50 is 7.94 µM (active). The same measure, in the same setting: with `O=C(CSc1nc2ccccc2c(=O)n1CCCC(=O)N1CCCC1)NCc1ccco1` the figure was 7.08 µM (active). On to `O=C(Nc1nccs1)C1Cc2ccccc2CN1S(=O)(=O)c1ccc(F)cc1` (centres undefined), for which the AC50 is 12.6 µM (active).

For the compound `CCOc1ccccc1CNCCN1CCOCC1`, the “activity, negative = inhibition” value is 6.96%. For `CCCCn1cnc2c(cnn2-c2ccc(F)cc2)c1=O`, the AC50 is 11.2 µM (active). On the same count and under the same terms, with `CCOc1cccc(C2C(C(=O)c3ccc(C)o3)=C(O)C(=O)N2Cc2ccncc2)c1` (centres undefined) the figure was 12.6 µM (active); with `Cc1cccc(C)c1NC(=O)C(c1ccc(Cl)cc1Cl)N1CCCCC1` (centres undefined), 14.1 µM (active). Consider `Cc1ccc(S(=O)(=O)N2CCN(C(=O)c3ccccc3)C2C(C)C)cc1` (centres undefined), for which the AC50 was 25.1 µM (active). As to `COC(=O)c1c(-c2ccccc2)csc1NC(=O)CSc1ncnc2sc(C)c(C)c12`, the AC50 is 1.26 µM (active).

As to `CN(C)c1ccc(-c2nc(N3CCNCC3)c3ccccc3n2)cc1`, the activity, negative = inhibition was 0.369% [at 2.29 µM]. As to `CCOc1ccccc1Nc1nc(-c2sc(NC(=O)c3ccccc3)nc2C)cs1`, the AC50 is 2.51 µM (active). On to `CC(C)C(=O)N1CCN(c2ccccc2NC(=O)c2cccc(Cl)c2)CC1`, for which the AC50 is 14.1 µM (active). In the case of `CCC1=NN(C(=O)CCc2ccccc2)C(O)(C(F)(F)F)C1` (centres undefined), the AC50 was 4.47 µM (active). For the compound `COCC(=O)N1CCC2(CC1)CN(Cc1ccc(C#N)cc1)C2`, the “activity, negative = inhibition” value is -0.1%. Regarding `OCCN1CCN(CCC=C2c3ccccc3Sc3ccc(Cl)cc32)CC1`, the activity, negative = inhibition was -0.458% [at 25.6 µM]. Turning to `COc1cccc(CC(C(=O)Nc2cc(C)ccc2C)c2nn[nH]n2)c1OC` (centres undefined), the “activity, negative = inhibition” value is -15.9%. In the case of `Cc1ccc(C2C(=O)N(C3CCCC3)CC(=O)N2CC2COc3ccccc3O2)cc1` (centres undefined), the AC50 was 11.2 µM (active).

Take `CCC(C)C1NC(=S)N(C2CCCCC2)C1=O` (centres undefined): the AC50 is 3.55 µM (active). Regarding `COc1ccc2[nH]cc(CCNc3ncncc3-c3ccccc3CN(C)C)c2c1`, the activity, negative = inhibition was 4.66% [at 2.29 µM]. Consider `COc1ccc(O[C@H]2C=C[C@@H](c3ccccc3)O[C@H]2COC(=O)CC/C(C)=N\O[C@@H](C)CN2CCCCc3nc(C)c(C)cc32)cc1`, for which the activity, negative = inhibition was -28.1% [at 11.4 µM]. Turning to `N#Cc1cccc(-c2nccc(NCc3cccs3)n2)c1`, the “activity, negative = inhibition” value is 5.43% [at 2.29 µM]. Still for that read-out and setting: as for `CN(C)c1ccc(/C=N\NC(=O)c2cnc3ccccc3c2)cc1`, the figure is -6.78% [at 11.4 µM]. Consider `CCOc1ccccc1NC(=O)CCC(=O)O`, for which the “activity, negative = inhibition” value was 2.66%. The same measure, in the same setting: with `S=C(Nc1ccccc1)N1CCCCC1` the figure was -28.5%. For the compound `Cc1cc(C(=O)Nc2c(C)n(C)n(-c3ccccc3)c2=O)c2ccccc2n1`, the “activity, negative = inhibition” value was -1.95%. In the case of `N#CCCn1c(=O)c(-c2cccs2)nc2cnc(Nc3ccccc3)nc21`, the “activity, negative = inhibition” value is 2.54%.

As to `COc1cccc(C(=O)N(C)c2nnc(-c3ccncc3)s2)c1`, the AC50 (in general, the concentration at which the activity in the assay is half-maximal) was 2 µM (active).

As to `CNC(=O)Oc1ccc2c(c1)[C@@]1(C)CCN(C)[C@@H]1N2C`, the AC50 result was “inactive”. Turning to `CC(Oc1ccccc1)c1ccnn1S(=O)(=O)c1ccccc1` (centres undefined), the AC50 was 4.47 µM (active).

As to `O=c1cc(CSc2ccccc2)[nH]c(=S)[nH]1`, the “activity, negative = inhibition” value was -6.77%. In the case of `Cc1ccccc1NS(=O)(=O)c1cc(C(=O)Nc2cccc(N(C)S(C)(=O)=O)c2)ccc1C`, the AC50 was 0.794 µM (active).

Consider `CCNS(=O)(=O)c1ccc(NC(=O)c2cc(C(F)(F)F)nn2C)cc1`, for which the “activity, negative = inhibition” value is 3.85%. For the compound `O=C(CSc1nnc(SCc2cccc3ccccc23)s1)c1ccc2c(c1)OCO2`, the AC50 was 4.47 µM (active). The same measure, in the same setting: as for `Cc1ccc(C)c(OCCCC(C)(C)C(=O)O)c1`, the figure is 6.31 µM (active). For the compound `O=C(Nc1ccccc1)N1CCC2(CC1)CCN(C(=O)c1ccco1)CC2`, the “activity, negative = inhibition” value is -7.61%. As to `CC(C)c1ccc(NC(=O)N(CCc2nc3ccccc3[nH]2)C2CCCC2)cc1`, the AC50 was 7.94 µM (active). With `CS(=O)(=O)Nc1cccc(-c2ccc3ncnc(NCCN4CCOCC4)c3c2)c1`, the activity, negative = inhibition was 19% [at 2.29 µM].

Take `CC(C)(CS)C(=O)N1CCC[C@H]1C(=O)O`: the “activity, negative = inhibition” value is -24.4% [at 25.6 µM]. The same measure, in the same setting: with `CS(=O)(=O)Nc1cccc(-c2nc(Nc3ccccc3)c3ccccc3n2)c1` the figure was -28.2% [at 2.29 µM]. As to `Cc1ccc(Nc2nc(-c3sc(NC(=O)c4cccc(Cl)c4)nc3C)cs2)cc1`, the “activity, negative = inhibition” value is -1.37%.

As for `C[N+](C)(C)c1cc2c(nn1)Nc1ccccc1S2`, the “activity, negative = inhibition” value is -3.44% [at 11.4 µM]. For the compound `COC(=O)c1sc2ccccc2c1-n1cccc1C(=O)C(=O)Nc1ccc(Cl)cc1`, the AC50 is 0.1 µM (active).

Consider `Cc1nc(NC(=O)c2ccccc2)sc1-c1csc(Nc2ccc(Cl)cc2Cl)n1`, for which the “activity, negative = inhibition” value was -7.22%. For `CCCCC(=O)Nc1nnc(SCC(=O)NC2CCCC2)s1`, the AC50 result was “inactive”. On to `O=c1[nH]c2cc(Cl)ccc2c(O)c1-c1cccc(Oc2ccccc2)c1`, for which the “activity, negative = inhibition” value is -21.6%. Take `C[C@@]12CCC(=O)C=C1CC[C@H]1[C@H]3CC[C@](O)(C(=O)CO)[C@]3(C)CC(=O)[C@@H]12`: the “activity, negative = inhibition” value was 18.5% [at 25.6 µM]. For `CCCNC(=O)OC[C@@H]1O[C@H](CCO/N=C\c2ccc(C(=O)N3[C@H](c4ccc(C)cc4)[C@@H](C)CC[C@H]3C(=O)OC)cc2)C=C[C@@H]1Oc1ccc(OC)cc1`, the AC50 was 3.98 µM (active). Same read-out and setting: as for `C=C1C(=O)C=C2CN(C(=O)c3ccccc3)[C@@](Cc3ccc(F)cc3)(C(=O)OC)[C@@H]12`, the figure is 3.98 µM (active). Still for that read-out and setting: as for `COC(=O)CCC(NC(=O)OCc1ccccc1)C(=O)NC(CC(C)C)C(=O)OC` (centres undefined) (Cbz-Glu(OMe)-Leu-OMe; configuration not given here), the figure is 0.355 µM (active).

As to `Oc1ccc2ccccc2c1Cc1c(O)ccc2ccccc12`, the AC50 is 2 µM (active).

As to `CCC1(O)c2ccccc2-c2ncccc21` (centres undefined), the “activity, negative = inhibition” value was -25.6%. The same measure, in the same setting: as for `C[N+](C)(C)CCCCCCCCCC[N+](C)(C)C`, the figure is -0.917% [at 25.6 µM]. For the compound `Cn1c(=O)c2[nH]c(CCCCC(=O)O)nc2n(C)c1=O`, the “activity, negative = inhibition” value was -3.07% [at 11.4 µM]. Take `O=C(Nc1ccccc1)c1cc([N+](=O)[O-])ccc1Cl`: the half-maximal activity concentration (AC50) was 6.31 µM (active). In the case of `CCN(CC)S(=O)(=O)c1ccc(NC(=O)COC(=O)c2ccc(Br)o2)cc1`, the AC50 was 8.91 µM (active). Take `COc1ccc(O)c(/C=N/NC(=O)c2ccc(OCc3cccc(Br)c3)cc2)c1`: the “activity, negative = inhibition” value was -22.4%. For the compound `NCS(=O)(=O)O`, the activity, negative = inhibition was -4.35% [at 11.4 µM]. Turning to `C[C@@H](CN1CCC(Cc2ccccc2)CC1)[C@H](O)c1ccc(O)cc1`, the “activity, negative = inhibition” value was 18.2%. As for `COc1ccc(-c2noc(C3CCCN(C(=O)c4ccccc4OC)C3)n2)cc1OC` (centres undefined), the AC50 is 11.2 µM (active).

In the case of `Cc1ccccc1-c1cncnc1NCc1cccs1`, the activity, negative = inhibition was 0.654% [at 2.29 µM]. For the compound `Cc1ccc2nc(N/N=C/c3ccccc3C#N)nc(-c3ccccc3)c2c1`, the AC50 is 7.08 µM (active).

`Cc1cccc(NC(=O)CSc2nnnn2C)n1`: the “activity, negative = inhibition” value was -12.2%.
